Results from PubChem BioAssay (Tox21).
Inconclusive results are not listed. Calls of active or inactive are those of the source. Unless noted, calls follow the shape of the dose curve; as a rule, active = well fitted curve in the direction sought with a large enough effect in the repeat runs; inconclusive = weak or mixed curves; inactive = no such curve, though single readings can be large; an effect the other way counts as inactive or inconclusive.

Assays:
[1] = qHTS assay for identifying genotoxic compounds that show differential cytotoxicity against isogenic chicken DT40 cell lines with known DNA damage response pathways - wild type cell line (AID 743012); details: DT40 wild type chicken cells viability, CellTiter-Glo, 40 h; series mostly up to 68.4 µM; also: nearly all actives have a fitted effect of over 60% in size; also: potency is read from the fitted curve at half-maximal effect
Outline: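 Using parental DT40 (300 cells/well), compounds delivered in DMSO incubate 40 h at 37 C/5% CO2. CellTiter-Glo reagent then stands 30 min at room temperature, and luminescence gives cell viability.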

[2] = qHTS assay for identifying genotoxic compounds that show differential cytotoxicity against isogenic chicken DT40 cell lines with known DNA damage response pathways - Rev3 mutant cell line (AID 743014); details: chicken DT40 Rev3-/- viability, CellTiter-Glo, 40 h; series mostly up to 68.4 µM; also: nearly all actives have a fitted effect of over 55% in size; also: potency is read from the fitted curve at half-maximal effect
[3] = qHTS assay for identifying genotoxic compounds that show differential cytotoxicity against isogenic chicken DT40 cell lines with known DNA damage response pathways - Rad54/Ku70 mutant cell line (AID 743015); details: DT40 Rad54/Ku70 mutant viability, CellTiter-Glo, 40 h; series mostly up to 66.8 µM; also: nearly all actives have a fitted effect of over 60% in size; also: potency is read from the fitted curve at half-maximal effect
[4] = qHTS assay to identify small molecule antagonists of the androgen receptor (AR) signaling pathway - cell viability counter screen (AID 743033; also: nearly all actives have a fitted effect of over 45% in size); details: AR-bla HEK293 viability, CellTiter-Glo luminescence, 16 h; series mostly up to 58.5 µM
[5] = target: Androgen receptor (Homo sapiens) (UniProt P10275); test: qHTS assay to identify small molecule antagonists of the androgen receptor (AR) signaling pathway (AID 743035; active = well fitted inhibition curve with a large enough effect in the signal ratio in the repeat runs, not every such curve was filed as active; the % refers to the signal ratio; also: potency is read from the fitted curve at half-maximal effect); details: HEK293 AR-UAS-bla, R1881-stimulated, beta-lactamase FRET, 16 h; series mostly up to 58.5 µM
Outline: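 Using qHTS, AR-UAS-bla GripTite HEK293 cells received compound, then R1881, and were cultured 16 h at 37C/5% CO2 before a 2 h room-temperature LiveBLAzer B/G FRET substrate step and fluorescence measurement.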

[6] = target: Androgen receptor (Homo sapiens) (UniProt P10275); test: qHTS assay to identify small molecule agonists of the androgen receptor (AR) signaling pathway (AID 743036; active = well fitted activation curve with a large enough effect in the signal ratio in the repeat runs, with a control signal flat, not every such curve was filed as active; the % refers to the signal ratio); details: HEK293 AR-UAS-bla GripTite, beta-lactamase FRET ratio, 16 h; series mostly up to 62.4 µM
Outline: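 Following a 4 h settling period, AR-UAS-bla HEK293 cells were dosed with compounds for 16 h at 37C. A 2 h room-temperature incubation with LiveBLAzer B/G FRET substrate preceded the fluorescence measurement.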

[7] = target: Androgen receptor (Homo sapiens) (UniProt P10275); test: qHTS assay to identify small molecule agonists of the androgen receptor (AR) signaling pathway using the MDA cell line (AID 743040; also: nearly all actives have a fitted effect of over 20% in size; also: potency is read from the fitted curve at half-maximal effect); details: MDA-kb2 AR-luc cells, MMTV luciferase, 16 h; series mostly up to 70.3 µM
Outline: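 MDA-kb2 breast carcinoma cells stably carrying an MMTV-driven luciferase reporter (AR- and GR-responsive) were seeded and held 5 h at 37C, 0% CO2, then exposed to compounds in DMSO for 16 h. Luminescence was read 30 min after ONE-Glo addition.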

[8] = qHTS assay to identify small molecule antagonists of the androgen receptor (AR) signaling pathway using the MDA cell line - cell viability counter screen (AID 743041; also: nearly all actives have a fitted effect of over 45% in size); details: MDA-kb2 viability, CellTiter-Fluor, 16 h, cells co-treated with R1881 androgen agonist; series mostly up to 70.3 µM
Outline: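 MDA-kb2 AR-luc human breast carcinoma cells (MMTV-luciferase, AR/GR responsive) were treated with compounds plus R1881 agonist for 16 h at 37 °C. Viability was read as CellTiter-Fluor fluorescence in the same wells as the reporter assay.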

[9] = target: Androgen receptor (Homo sapiens) (UniProt P10275); test: qHTS assay to identify small molecule antagonists of the androgen receptor (AR) signaling pathway using the MDA cell line (AID 743042; also: nearly all actives have a fitted effect of over 55% in size); details: MDA-kb2 AR-luc, MMTV luciferase, R1881 antagonist, 16 h; series mostly up to 70.3 µM
Outline: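 MDA-kb2 cells (human breast carcinoma, stably carrying an MMTV-luciferase reporter responsive to AR and GR) were plated at 3,000 cells/well and preincubated 5 hr at 37C, then given compound plus R1881 agonist for 16 h. ONE-Glo luminescence was read.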

[10] = qHTS assay to identify small molecule antagonists of the glucocorticoid receptor (GR) signaling pathway - cell viability counter screen (AID 720693); details: GR-bla HeLa viability, CellTiter-Glo luminescence, 18 h, with 5 nM dexamethasone present; series mostly up to 58.5 µM; also: nearly all actives have a fitted effect of over 55% in size

Measured: Potency

Sequence of Androgen receptor (Homo sapiens) (P10275 whole entry, looked up): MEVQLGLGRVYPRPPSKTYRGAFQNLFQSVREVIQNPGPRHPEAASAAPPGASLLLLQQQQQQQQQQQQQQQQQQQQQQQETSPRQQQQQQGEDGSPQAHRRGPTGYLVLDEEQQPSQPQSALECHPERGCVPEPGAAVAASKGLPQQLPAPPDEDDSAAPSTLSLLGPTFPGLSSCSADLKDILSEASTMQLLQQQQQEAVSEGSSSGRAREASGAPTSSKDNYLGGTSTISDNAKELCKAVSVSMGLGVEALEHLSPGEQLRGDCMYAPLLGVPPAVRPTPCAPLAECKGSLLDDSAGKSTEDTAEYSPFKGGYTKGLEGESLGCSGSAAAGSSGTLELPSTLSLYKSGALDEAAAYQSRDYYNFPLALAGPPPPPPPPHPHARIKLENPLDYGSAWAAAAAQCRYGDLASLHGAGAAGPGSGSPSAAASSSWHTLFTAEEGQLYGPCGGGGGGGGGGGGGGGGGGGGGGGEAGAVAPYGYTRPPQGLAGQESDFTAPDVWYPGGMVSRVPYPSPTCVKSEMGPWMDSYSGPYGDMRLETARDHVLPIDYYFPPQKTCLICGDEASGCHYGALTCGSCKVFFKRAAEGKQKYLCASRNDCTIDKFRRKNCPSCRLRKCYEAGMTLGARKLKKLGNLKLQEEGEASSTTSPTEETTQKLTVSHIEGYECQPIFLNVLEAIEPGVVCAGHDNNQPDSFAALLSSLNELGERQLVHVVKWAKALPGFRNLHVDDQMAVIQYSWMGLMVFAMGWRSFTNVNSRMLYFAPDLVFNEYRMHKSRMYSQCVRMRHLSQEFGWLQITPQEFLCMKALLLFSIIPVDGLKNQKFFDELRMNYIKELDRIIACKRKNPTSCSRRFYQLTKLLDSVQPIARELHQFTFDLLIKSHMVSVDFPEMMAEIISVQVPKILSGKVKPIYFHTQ

CC1=NN(c2cccc(S(=O)(=O)O)c2)C(=O)C1
not listed: [10]
inactive: all other assays above

CN(C)C(=O)Oc1cccc([N+](C)(C)C)c1
inactive: [1] | [2] | [3] | [4] | [8]

C[C@@H]1C[C@H]2[C@@H]3C[C@H](F)C4=CC(=O)C(Cl)=C[C@]4(C)[C@@]3(F)[C@@H](O)C[C@]2(C)[C@@]1(O)C(=O)CO
inactive: [10] | [4] | [8] | [9]
active: [3] 29.8 µM | [5] 3.38 µM | [7] 0.006 µM

CCCCCCCCCCCCCCC(=O)O
inactive: [10] | [4] | [8]

CCOc1ccc2nc(S(N)(=O)=O)sc2c1
inactive: [1] | [2] | [3] | [4] | [8]

CCCc1ncc(C[n+]2ccccc2C)c(N)n1
inactive: [10] | [3] | [4] | [8]

NS(=O)(=O)Cc1noc2ccccc12
not listed: [10]
inactive: all other assays above

N[C@H](C(=O)O)[C@@H](O)c1ccc(O)c(O)c1
inactive: [4] | [8]
active: [1] 13.3 µM | [2] 16.8 µM | [3] 21.1 µM

COCCOC[C@H](CC1(C(=O)NC2CCC(C(=O)O)CC2)CCCC1)C(=O)Oc1ccc2c(c1)CCC2 (some centres not stated)
not listed: [10]
inactive: all other assays above

O=C(CO)[C@@H](O)[C@H](O)[C@H](O)CO
inactive: [1] | [2] | [3] | [4] | [8]

C=C(C)C(=O)OCCOCCOCCOCCOC(=O)C(=C)C
inactive: [10] | [2] | [4] | [8]

CCOC(=O)C1=NOC(c2ccccc2)(c2ccccc2)C1
inactive: [10] | [8]
active: [2] 68.6 µM

NC(=O)Cc1cccc2ccccc12
inactive: [1] | [2] | [3] | [4] | [8]

CC(C)=CCC/C(C)=C/C#N
inactive: [10] | [8]

CC(C)(C)C(=O)Oc1ccc(S(=O)(=O)Nc2ccccc2C(=O)NCC(=O)O)cc1
inactive: [10] | [3] | [8]

O=[N+]([O-])c1ccc(/C=N\O)o1
inactive: [10] | [8]

CC[C@H]1OC(=O)[C@H](C)[C@@H](O[C@H]2C[C@@](C)(OC)[C@@H](O)[C@H](C)O2)[C@H](C)[C@@H](O[C@@H]2O[C@H](C)C[C@H](N(C)C)[C@H]2O)[C@](C)(OC)C[C@@H](C)C(=O)[C@H](C)[C@@H](O)[C@]1(C)O
inactive: [10] | [2] | [3] | [4] | [8]

Cc1ncc(COP(=O)(O)O)c(C=O)c1O
inactive: [10] | [3] | [4] | [8]

Cc1ccccc1N=C(N)N=C(N)N
inactive: [10] | [2] | [3] | [4] | [8]

C[N+](C)(CCOc1ccccc1)Cc1cccs1
inactive: [10] | [3] | [7] | [8]

CN1CCC(=C2c3ccccc3CCc3cccnc32)CC1
inactive: [10] | [2] | [4] | [8]

CCOC(=O)c1ccccc1
inactive: [10] | [1] | [8]

C=C[Si](OC(C)=O)(OC(C)=O)OC(C)=O
active: [2] 61.1 µM
not listed: [1] | [3]
inactive: all other assays above

CCOC(=O)c1cnc2c(cnn2CC)c1NN=C(C)C
inactive: [10] | [4] | [8]

COc1cc2c(cc1OC)-c1cc3ccc(OC)c(OC)c3c[n+]1CC2
active: [2] 49 µM
inactive: [10] | [4]

CCC(C)(CN(C)C)OC(=O)c1ccccc1 (configuration not stated)
inactive: [10] | [4] | [8]

CCCCc1ccc2c(n1)[C@@H](c1ccc(OC)cc1C[C@H](C)C(=O)O)[C@H](C(=O)O)[C@H]2c1ccc2c(c1)OCO2
inactive: [1] | [2] | [8]

CC(=O)c1cnccn1
inactive: [1] | [3] | [4] | [8]

O=C(O)CNC(=O)c1ccccc1
inactive: [1] | [3] | [4] | [8]

Cc1ccc(C(=O)c2ccccc2)cc1
inactive: [5] | [6] | [7] | [8] | [9]
active: [1] 61.1 µM | [2] 54.5 µM

NC(=O)N[C@@H](CCC(=O)O)C(=O)O
inactive: [1] | [2] | [4] | [8]

COc1cc(C)nc(-n2nc(C)cc2OC)n1
inactive: [4] | [8]

COc1cc(C(=O)OC(COCCC(C)C)CN2CCOCC2)cc(OC)c1OC (configuration not stated)
inactive: [2] | [8]

O=S(=O)(O)c1cc(O)c(O)c(S(=O)(=O)O)c1
not listed: [3] | [10]
inactive: all other assays above

CCC(=O)OCc1ccccc1
inactive: [2] | [4] | [8]

CC[N+](CC)(CC(=O)Nc1c(C)cccc1C)Cc1ccccc1 (tested in a mixture with another compound)
inactive: [3] | [4] | [8]
active: [2] 16 µM

CC1(C)OC[C@@H](COC(=O)CCc2ccc(OC[C@@H](O)CNCCNC(=O)N3CCOCC3)cc2)O1
not listed: [3] | [10]
inactive: all other assays above

CC(C)CCCO
inactive: [1] | [2] | [3] | [4] | [8]

O=C1c2ccccc2C(=O)c2cc(O)ccc21
inactive: [1] | [4] | [8]

CCCCCCC1CCC(=O)O1 (configuration not stated)
inactive: [3] | [4] | [8]

CC(C)CC(C)(N)C#N (configuration not stated)
inactive: [1] | [2] | [3] | [4] | [8]

CC(=O)c1ccccc1[N+](=O)[O-]
inactive: [1] | [3] | [8]

Nc1ccncc1N
inactive: [1] | [3] | [4] | [8]

C=CCCC(=O)O
inactive: [1] | [3] | [4] | [8]

C=C(C)C(=O)OCC1CCCO1 (configuration not stated)
inactive: [1] | [2] | [4] | [8]

c1ccc2sc(SN3CCOCC3)nc2c1
inactive: [2] | [4] | [8]

CCCCCCCCN1CCCC1=O
inactive: [2] | [4] | [8]

Cc1ccc(-c2ncc(Cl)cc2-c2ccc(S(C)(=O)=O)cc2)cn1
not listed: [3] | [4] | [10]
inactive: all other assays above

COc1cc(C(=O)NCc2ccc(OCCN(C)C)cc2)cc(OC)c1OC
inactive: [1] | [3] | [8]

CCOC(=O)CCC(=O)OCC
inactive: [8]
active: [2] 68.5 µM

OCCCCCO
inactive: [1] | [3] | [8]

c1coc(CNc2ncnc3nc[nH]c23)c1
active: [3] 54.5 µM
inactive: [8]

CO[C@@]1(NC(=O)C(C(=O)O)c2ccc(O)cc2)C(=O)N2C(C(=O)O)=C(CSc3nnnn3C)CO[C@@H]21 (some centres not stated)
inactive: [1] | [2] | [3] | [4] | [8]

CCCCS(=O)(=O)N[C@@H](Cc1ccc(OCCCCC2CCNCC2)cc1)C(=O)O
inactive: [1] | [4] | [5] | [7] | [8] | [9]

CCOC(=O)OC(C)OC1=C(C(=O)Nc2ccccn2)N(C)S(=O)(=O)c2ccccc21 (configuration not stated)
inactive: [4] | [8]
active: [2] 1.5 µM | [3] 0.944 µM

Cc1ccc(C(=O)Nc2ccc(S(=O)(=O)O)c3cc(S(=O)(=O)O)cc(S(=O)(=O)O)c23)cc1NC(=O)c1cccc(NC(=O)Nc2cccc(C(=O)Nc3cc(C(=O)Nc4ccc(S(=O)(=O)O)c5cc(S(=O)(=O)O)cc(S(=O)(=O)O)c45)ccc3C)c2)c1
inactive: [1] | [4] | [8]

CCCCCC(C)N (configuration not stated)
inactive: [1] | [4] | [5] | [7] | [8] | [9]

CCOC(=O)COc1cc(-n2ncc(C(F)(F)F)c(C)c2=O)c(F)cc1Cl
not listed: [1] | [3] | [10]
inactive: all other assays above

COc1cc(-c2ccc(=O)[nH]n2)ccc1OC(F)F
inactive: [1] | [4] | [8]

CN(C)[C@@H]1C(=O)C(C(=O)NCN2CCCC2)=C(O)[C@@]2(O)C(=O)C3=C(O)c4c(O)cccc4[C@@](C)(O)C3C[C@@H]12 (some centres not stated)
inactive: [1] | [2] | [3] | [4] | [8]

C[N+]1(C)CCCC(OC(=O)C(O)(c2ccccc2)c2ccccc2)C1 (configuration not stated)
inactive: [1] | [3] | [4] | [8]

CCN(CC#N)c1cccc(C)c1
inactive: [1] | [2] | [3] | [8]
